# Data taken from PubChem BioAssay.
# Inconclusive results are not listed. For some assays here: Results with a measured potency or affinity are listed apart. Calls of active or inactive are those of the source.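 How the source made its calls, unless noted: active means compounds lowering colon cancer cell viability after pretreatment blocking the GSK3B kinase; inactive means the rest.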
# Key:
# [1] = stimulators of insulin release from INS-1E, primary screen, cell-based, 5 mM glucose, NPC library (AID 1117329;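 active means compound raises insulin release from rat beta cells at 5 mM glucose, no numeric limit stated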); conditions: rat INS-1E insulin secretion, at 10 µM, stronger effect = higher value
# [2] = growth inhibition of GSK3B-pretreated HCT116 cells – cell-based, CellTiter-Glo, 0.2 to 20 µM (AID 1117336); conditions: HCT116 viability after GSK3B inhibitor, at 20 µM, stronger effect = higher value
# [3] = inhibition of endothelial tube formation, primary screen, imaging, VEGF stimulated, CD31 staining, tube area, NPC library (AID 1117340;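 active means compound that reduces growth-factor-driven endothelial tube area in a mixed cell culture, no cutoff stated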); conditions: VEGF-stimulated ADSC/ECFC co-culture, at 10 µM, stronger effect = higher value
# [4] = glucagon-like peptide 1 release enhancers, primary assay, NCI-H716 cell line, NPC library (AID 1117341;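 active means compound raises GLP1 secretion from the human gut endocrine cells, with no numeric limit stated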); conditions: NCI-H716 cells, at 10 µM, stronger effect = higher value
# [5] = HCT116 colon cancer cell growth inhibition, primary screen, CellTiter-Glo luminescence, NPC library (AID 1117342;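 active means compounds that lower survival of HCT116 colon cancer cells in the luminescence readout, no numeric limit stated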); conditions: at 20 µM (top of the series)
# [6] = CellTiter-Glo luminescent readout of SW480 viability loss, NPC library primary (AID 1117343;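 active means compounds that lower viability of the colon cancer cells in the luminescence readout, with no numeric limit stated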); conditions: CellTiter-Glo luminescence; at 20 µM (top of the series)
# [7] = decreased DLD-1 cellular survival, CellTiter-Glo luminescent readout, NPC compound collection, primary HTS (AID 1117346;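 active means compounds that lower survival of DLD-1 colon cancer cells in the luminescence readout, no cutoff given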); conditions: DLD-1 viability, CellTiter-Glo luminescence; at 20 µM (top of the series)
# [8] = modulation of C. elegans fzo-1 (AID 1259413; call rule not given here;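 further: fzo-1 mutant C. elegans worms in liquid wells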); conditions: C. elegans fzo-1 modulator screen, mean read-out; stronger effect = higher value
# [9] = target: Calcium-dependent protein kinase 1 (Plasmodium falciparum (isolate 3D7)) (UniProt P62344); test: PfCDPK1 kinase inhibitors, biochemical, TCAMS library (AID 1159585; cut-off not given, nearly all actives have IC50 up to about 0.98 µM;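 further: inhibitors leave more ATP so luminescence rises with inhibition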); conditions: recombinant PfCDPK1, Kinase-Glo ATP depletion luminescence
# Chain of Calcium-dependent protein kinase 1 (Plasmodium falciparum (isolate 3D7)) (P62344 whole entry, looked up): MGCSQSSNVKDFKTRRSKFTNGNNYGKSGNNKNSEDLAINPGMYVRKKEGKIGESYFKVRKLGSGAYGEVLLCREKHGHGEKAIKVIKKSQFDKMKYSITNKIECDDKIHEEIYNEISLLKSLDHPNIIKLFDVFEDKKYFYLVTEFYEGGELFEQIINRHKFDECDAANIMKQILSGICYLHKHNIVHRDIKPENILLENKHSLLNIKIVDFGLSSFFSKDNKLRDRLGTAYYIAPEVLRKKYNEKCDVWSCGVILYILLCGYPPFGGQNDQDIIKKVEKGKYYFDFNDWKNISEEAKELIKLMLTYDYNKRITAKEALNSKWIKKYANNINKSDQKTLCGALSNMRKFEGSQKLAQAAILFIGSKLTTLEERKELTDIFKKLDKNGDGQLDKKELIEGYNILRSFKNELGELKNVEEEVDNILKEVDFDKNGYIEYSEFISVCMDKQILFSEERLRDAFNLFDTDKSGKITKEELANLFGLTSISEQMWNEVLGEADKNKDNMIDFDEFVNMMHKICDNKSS
# [10] = target: Plasmodium falciparum protein kinase 6 (PK6, PF3D7_1337100) (UniProt Q8IDW1); test: PfPK6 kinase inhibitors, biochemical, TCAMS library (AID 1159586; call rule not given here); conditions: recombinant PfPK6, Kinase-Glo ATP depletion luminescence
# Chain of Plasmodium falciparum protein kinase 6 (PK6, PF3D7_1337100) (Q8IDW1 1-305): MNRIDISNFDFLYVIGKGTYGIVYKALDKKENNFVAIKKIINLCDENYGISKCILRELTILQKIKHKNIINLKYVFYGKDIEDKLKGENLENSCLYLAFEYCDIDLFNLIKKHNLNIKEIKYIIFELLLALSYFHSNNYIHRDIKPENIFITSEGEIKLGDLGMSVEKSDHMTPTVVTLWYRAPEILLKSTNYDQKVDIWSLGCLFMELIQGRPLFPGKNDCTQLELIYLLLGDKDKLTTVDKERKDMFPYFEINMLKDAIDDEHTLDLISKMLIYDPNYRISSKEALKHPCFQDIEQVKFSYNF
# [11] = target: Protein kinase 7 (PK7), Plasmodium falciparum 3D7 (PF3D7_0213400) (UniProt Q7YTF7); test: inhibition of Plasmodium PK7 catalytic activity – biochemical, TCAMS antimalarial set, Kinase-Glo luminescence (AID 1159587; call rule not given here); conditions: recombinant PfPK7, Kinase-Glo ATP depletion luminescence
# Chain of Protein kinase 7 (PK7), Plasmodium falciparum 3D7 (PF3D7_0213400) (Q7YTF7 1-343): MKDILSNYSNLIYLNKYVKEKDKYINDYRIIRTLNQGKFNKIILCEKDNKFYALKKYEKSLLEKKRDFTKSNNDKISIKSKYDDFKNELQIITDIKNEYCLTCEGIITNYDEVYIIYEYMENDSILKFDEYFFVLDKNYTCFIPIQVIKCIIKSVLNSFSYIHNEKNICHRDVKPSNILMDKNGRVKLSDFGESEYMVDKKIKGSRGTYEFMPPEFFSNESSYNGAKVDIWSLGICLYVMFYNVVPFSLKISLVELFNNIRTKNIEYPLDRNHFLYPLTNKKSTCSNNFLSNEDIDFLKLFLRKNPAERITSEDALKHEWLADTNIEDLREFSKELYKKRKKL
# [12] = target: Calcium-dependent protein kinase 4 (Plasmodium falciparum (isolate 3D7)) (UniProt Q8IBS5); test: PfCDPK4 kinase inhibitors, biochemical, TCAMS library (AID 1159588; cut-off not given, nearly all actives have IC50 up to about 0.91 µM); conditions: recombinant PfCDPK4, Kinase-Glo ATP depletion luminescence
# Chain of Calcium-dependent protein kinase 4 (Plasmodium falciparum (isolate 3D7)) (Q8IBS5 whole entry, looked up): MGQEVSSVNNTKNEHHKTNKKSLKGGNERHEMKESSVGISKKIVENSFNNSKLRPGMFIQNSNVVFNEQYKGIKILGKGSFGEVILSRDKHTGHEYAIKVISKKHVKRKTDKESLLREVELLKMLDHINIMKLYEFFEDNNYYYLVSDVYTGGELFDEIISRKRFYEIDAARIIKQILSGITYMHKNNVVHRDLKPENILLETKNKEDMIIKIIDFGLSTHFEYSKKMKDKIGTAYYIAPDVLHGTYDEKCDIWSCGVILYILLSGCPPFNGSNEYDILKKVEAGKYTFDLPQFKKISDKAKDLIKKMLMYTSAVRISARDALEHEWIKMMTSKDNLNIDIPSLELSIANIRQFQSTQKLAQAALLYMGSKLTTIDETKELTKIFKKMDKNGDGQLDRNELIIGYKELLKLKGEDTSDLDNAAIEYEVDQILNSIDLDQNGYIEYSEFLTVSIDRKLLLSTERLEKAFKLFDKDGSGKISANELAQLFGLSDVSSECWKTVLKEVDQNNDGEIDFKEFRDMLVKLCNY
# [13] = growth inhibition of DIPG glioma cells, dose response, cell-based, SU-DIPG-XVII, MIPE5.0, CellTiter-Glo, qHTS (AID 1347060; cut-off not given, nearly all actives have AC50 up to about 26 µM;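 on AC50: cells exposed to compound for 48 hours before viability readout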); conditions: SU-DIPG-XVII viability, CellTiter-Glo ATP luminescence
# [14] = target: 6-phosphogluconate dehydrogenase, decarboxylating (Homo sapiens) (UniProt P52209); test: 6PGD enzyme inhibitors, primary screen, biochemical, human, recombinant enzyme, NADPH absorbance (AID 1159550;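 active means at least 20% inhibition of 6-phosphogluconate dehydrogenase activity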); conditions: recombinant 6PGD, NADPH absorbance 341 nm; at 10 µM; stronger effect = higher value
# Chain of 6-phosphogluconate dehydrogenase, decarboxylating (Homo sapiens) (P52209 whole entry, looked up): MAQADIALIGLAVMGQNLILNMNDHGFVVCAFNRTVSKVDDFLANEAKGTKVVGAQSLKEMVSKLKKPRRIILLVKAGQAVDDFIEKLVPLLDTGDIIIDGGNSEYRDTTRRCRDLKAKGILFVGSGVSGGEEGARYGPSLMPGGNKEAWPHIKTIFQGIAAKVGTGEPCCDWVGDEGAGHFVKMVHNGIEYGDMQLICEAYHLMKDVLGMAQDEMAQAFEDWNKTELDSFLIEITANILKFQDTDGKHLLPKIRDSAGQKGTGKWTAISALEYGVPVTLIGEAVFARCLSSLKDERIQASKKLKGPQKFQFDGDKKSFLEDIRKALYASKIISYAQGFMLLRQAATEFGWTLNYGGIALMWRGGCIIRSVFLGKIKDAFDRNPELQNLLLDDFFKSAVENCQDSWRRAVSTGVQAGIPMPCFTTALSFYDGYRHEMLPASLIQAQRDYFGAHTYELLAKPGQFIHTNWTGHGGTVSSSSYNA
# [15] = growth inhibition of DIPG glioma cells, dose response, cell-based, SU-DIPG-XIII, MIPE4.0, CellTiter-Glo, qHTS (AID 1347061; cut-off not given, nearly all actives have AC50 up to about 37 µM;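 further: cells exposed to compound for 48 hours before readout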); conditions: SU-DIPG-XIII viability, CellTiter-Glo ATP luminescence
# [16] = growth inhibition of DIPG glioma cells, dose response, cell-based, JHH-DIPG-1, MIPE4.0, CellTiter-Glo, qHTS (AID 1347062; cut-off not given, nearly all actives have AC50 up to about 27 µM;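 on AC50: cells exposed to compound for two days before readout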); conditions: JHH-DIPG-1 viability, CellTiter-Glo ATP luminescence
# [17] = growth inhibition of DIPG glioma cells, dose response, cell-based, SU-DIPG-IV, MIPE4.0, CellTiter-Glo, qHTS (AID 1347063; cut-off not given, nearly all actives have AC50 up to about 30 µM;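 further: compound exposure lasted 48 hours before the viability readout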); conditions: SU-DIPG-IV viability, CellTiter-Glo ATP luminescence
# [18] = growth inhibition of DIPG glioma cells, dose response, cell-based, SU-DIPG-XIII, MIPE5.0, CellTiter-Glo, qHTS (AID 1347064; cut-off not given, nearly all actives have AC50 up to about 23 µM;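 on AC50: cells exposed to compound for 48 hours before the viability read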); conditions: SU-DIPG-XIII viability, CellTiter-Glo ATP luminescence
# [19] = test system: Aerobactin synthetase IucA (Klebsiella pneumoniae); test: IucA aerobactin synthetase inhibitors, biochemical, Tocris library, absorbance (AID 1345561; call rule not given here;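 further: 100% = enzyme without compound and 0% = no enzyme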); conditions: purified IucA enzyme assay, absorbance (OD) read-out; stronger effect = lower value;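 tested at 8 µM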
# [20] = differential killing of epithelial or mesenchymal cells, primary screen, imaging, PC-3E GFP, TEM4-18 mCherry, co-culture (AID 1345086;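 active means compounds killing one labelled cell type while sparing the other, by normalised counts and ratio limits, not self-fluorescent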;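 further: cells exposed to compound for 72 h before imaging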;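 on red/green cell ratio (normalised): normalised mesenchymal count divided by normalised epithelial count so high means epithelial killing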); conditions: imaging cell counts, at 1 µM
structure (smiles),measurement,setting,value
CCCc1c(OCCCCc2nn[nH]n2)ccc(C(C)=O)c1O,insulin secretion stimulation,[1],-0.7% (inactive)
same,viability decrease,[2],49.9% (inactive)
same,tube area decrease,[3],15.6% (inactive)
same,GLP1 secretion stimulation,[4],6.3% (inactive)
same,inhibition of viability,[5],54.3% (active)
same,viability decrease (inhibition),[6],29.7% (inactive)
same,viability decrease (inhibition),[7],27.7% (inactive)
same,mean signal,[8],231 (inactive)
CCCCc1ccc2nc(NC(=O)OC)[nH]c2c1,insulin secretion stimulation,[1],-1.7% (inactive)
same,viability decrease,[2],91.7% (active)
same,tube area decrease,[3],108% (active)
same,GLP1 secretion stimulation,[4],-5.4% (inactive)
same,inhibition of viability,[5],67.5% (active)
same,viability decrease (inhibition),[6],33.8% (inactive)
same,viability decrease (inhibition),[7],50.6% (active)
same,outcome,[9],inactive
same,outcome,[10],inactive
same,outcome,[11],inactive
same,outcome,[12],inactive
same,AC50,[13],0.186 µM (active)
COC(=O)CCc1ccc(OCC(O)CNC(C)C)cc1 (stereo unspecified),insulin secretion stimulation,[1],6.9% (inactive)
same,viability decrease,[2],-7.2% (inactive)
same,tube area decrease,[3],-8.1% (inactive)
same,GLP1 secretion stimulation,[4],-0.5% (inactive)
same,inhibition of viability,[5],18.6% (inactive)
same,viability decrease (inhibition),[6],39.7% (inactive)
same,viability decrease (inhibition),[7],16.8% (inactive)
same,mean signal,[8],266 (inactive)
Cc1onc(-c2ccccc2)c1C(=O)N[C@@H]1C(=O)N2[C@@H]1SC(C)(C)[C@@H]2C(=O)O,insulin secretion stimulation,[1],6.3% (inactive)
same,viability decrease,[2],0.4% (inactive)
same,tube area decrease,[3],-1.6% (inactive)
same,GLP1 secretion stimulation,[4],-3.6% (inactive)
same,inhibition of viability,[5],5.3% (inactive)
same,viability decrease (inhibition),[6],-4.9% (inactive)
same,viability decrease (inhibition),[7],-3.8% (inactive)
same,inhibition,[14],8.76% (inactive)
same,outcome,[15],inactive
same,outcome,[16],inactive
same,outcome,[17],inactive
O=C(Nc1cccc(C2=NCCN2)c1)Nc1cccc(C2=NCCN2)c1,insulin secretion stimulation,[1],0.05% (inactive)
same,viability decrease,[2],72.2% (active)
same,tube area decrease,[3],-57.4% (inactive)
same,GLP1 secretion stimulation,[4],-1% (inactive)
same,inhibition of viability,[5],70.7% (active)
same,viability decrease (inhibition),[6],52.2% (active)
same,viability decrease (inhibition),[7],60.8% (active)
same,outcome,[9],inactive
same,outcome,[10],inactive
same,outcome,[11],inactive
same,outcome,[12],inactive
CNC[C@H](O)c1ccc(O)c(O)c1,insulin secretion stimulation,[1],-2.3% (inactive)
same,viability decrease,[2],31.1% (inactive)
same,tube area decrease,[3],-5.3% (inactive)
same,GLP1 secretion stimulation,[4],2.1% (inactive)
same,inhibition of viability,[5],-7.2% (inactive)
same,viability decrease (inhibition),[6],64.8% (active)
same,viability decrease (inhibition),[7],23.9% (inactive)
same,inhibition,[14],-1.63% (inactive)
same,outcome,[13],inactive
same,outcome,[15],inactive
same,outcome,[16],inactive
same,outcome,[17],inactive
same,outcome,[18],inactive
O=c1[nH]c(=O)n([C@H]2C[C@H](O)[C@@H](CO)O2)cc1F,insulin secretion stimulation,[1],-1.2% (inactive)
same,viability decrease,[2],94.2% (active)
same,tube area decrease,[3],87.8% (active)
same,GLP1 secretion stimulation,[4],2.8% (inactive)
same,inhibition of viability,[5],102% (active)
same,viability decrease (inhibition),[6],93.2% (active)
same,viability decrease (inhibition),[7],69.5% (active)
same,inhibition,[14],-7.05% (inactive)
same,AC50,[15],13.2 µM (active)
same,AC50,[16],1.48 µM (active)
CCCCCCCC/C=C\CCCCCCCC(=O)NCc1ccc(O)c(OC)c1,insulin secretion stimulation,[1],3.15% (inactive)
same,viability decrease,[2],26.6% (inactive)
same,tube area decrease,[3],17.4% (inactive)
same,GLP1 secretion stimulation,[4],6.2% (inactive)
same,inhibition of viability,[5],65.7% (active)
same,viability decrease (inhibition),[6],47.5% (inactive)
same,viability decrease (inhibition),[7],53.1% (active)
same,outcome,[9],inactive
same,outcome,[10],inactive
same,outcome,[11],inactive
same,outcome,[12],inactive
same,remaining activity,[19],100% (inactive)
COc1cc2c(Nc3ccc(Br)cc3F)ncnc2cc1OCC1CCN(C)CC1,insulin secretion stimulation,[1],2.4% (inactive)
same,viability decrease,[2],-7.7% (inactive)
same,tube area decrease,[3],-0.5% (inactive)
same,GLP1 secretion stimulation,[4],1.5% (inactive)
same,inhibition of viability,[5],-16% (inactive)
same,viability decrease (inhibition),[6],-11.4% (inactive)
same,viability decrease (inhibition),[7],-10.1% (inactive)
same,outcome,[10],inactive
same,outcome,[11],inactive
same,outcome,[12],inactive
same,AC50,[13],6.61 µM (active)
same,AC50,[15],3.72 µM (active)
same,AC50,[16],16.6 µM (active)
same,AC50,[18],18.6 µM (active)
NC[C@H](O)c1ccc(O)c(O)c1,insulin secretion stimulation,[1],0.1% (inactive)
same,viability decrease,[2],31.8% (inactive)
same,tube area decrease,[3],-25.8% (inactive)
same,GLP1 secretion stimulation,[4],3.6% (inactive)
same,inhibition of viability,[5],2.5% (inactive)
same,viability decrease (inhibition),[6],38.8% (inactive)
same,viability decrease (inhibition),[7],8.6% (inactive)
same,inhibition,[14],7.95% (inactive)
same,outcome,[13],inactive
same,outcome,[17],inactive
O=C1[C@H]2CCCC[C@H]2C(=O)N1CCCCN1CCN(c2nsc3ccccc23)CC1,insulin secretion stimulation,[1],5.5% (inactive)
same,viability decrease,[2],70.3% (active)
same,tube area decrease,[3],25.8% (inactive)
same,GLP1 secretion stimulation,[4],9% (inactive)
same,inhibition of viability,[5],88.1% (active)
same,viability decrease (inhibition),[6],115% (active)
same,viability decrease (inhibition),[7],99.8% (active)
same,mean signal,[8],254 (inactive)
Nc1ccc(S(N)(=O)=O)cc1,insulin secretion stimulation,[1],-1.2% (inactive)
same,viability decrease,[2],3.9% (inactive)
same,tube area decrease,[3],-8.1% (inactive)
same,GLP1 secretion stimulation,[4],2.3% (inactive)
same,inhibition of viability,[5],-0.4% (inactive)
same,viability decrease (inhibition),[6],6.8% (inactive)
same,viability decrease (inhibition),[7],25.1% (inactive)
same,inhibition,[14],7.71% (inactive)
same,outcome,[13],inactive
same,outcome,[15],inactive
same,outcome,[16],inactive
same,outcome,[17],inactive
same,outcome,[18],inactive
CC(=O)N(O)CCCCCNC(=O)CCC(=O)N(O)CCCCCNC(=O)CCC(=O)N(O)CCCCCN,insulin secretion stimulation,[1],1.8% (inactive)
same,viability decrease,[2],56.1% (active)
same,tube area decrease,[3],83% (active)
same,GLP1 secretion stimulation,[4],-3.6% (inactive)
same,inhibition of viability,[5],75.7% (active)
same,viability decrease (inhibition),[6],21% (inactive)
same,viability decrease (inhibition),[7],31.5% (inactive)
same,inhibition,[14],-4.7% (inactive)
same,red/green cell ratio (normalised),"[20]; actives lie on both sides, counts scaled to control wells, 1 = unselective",1.51 (inactive)
same,normalised cell number,[20]; measured here: epithelial PC-3E GFP cell survival,1.1
same,normalised cell number,[20]; measured here: mesenchymal TEM4-18 mCherry cell survival,1.67
same,AC50,[18],7.42 µM (active)
CCN1CCN(C(=O)N[C@@H](C(=O)N[C@@H]2C(=O)N3C(C(=O)O)=C(CSc4nnnn4C)CS[C@H]23)c2ccc(O)cc2)C(=O)C1=O,insulin secretion stimulation,[1],1.3% (inactive)
same,viability decrease,[2],6.1% (inactive)
same,tube area decrease,[3],-32.8% (inactive)
same,GLP1 secretion stimulation,[4],5.2% (inactive)
same,inhibition of viability,[5],-2.2% (inactive)
same,viability decrease (inhibition),[6],8.6% (inactive)
same,viability decrease (inhibition),[7],3.3% (inactive)
same,inhibition,[14],16.7% (inactive)
same,AC50,[13],26.3 µM (active)
same,outcome,[18],inactive
C[C@@](Cc1ccc(O)c(O)c1)(NN)C(=O)O,insulin secretion stimulation,[1],0.3% (inactive)
same,viability decrease,[2],48.3% (inactive)
same,tube area decrease,[3],-3.9% (inactive)
same,GLP1 secretion stimulation,[4],-1.3% (inactive)
same,inhibition of viability,[5],27.4% (inactive)
same,viability decrease (inhibition),[6],88.8% (active)
same,viability decrease (inhibition),[7],11.7% (inactive)
same,inhibition,[14],-4.83% (inactive)
same,remaining activity,[19],93.6% (inactive)
